# AmpC no deterg – blocks E. coli AmpC beta-lactamase in detergent-free assay | 330,000 compounds, 0.52% hits | AmpC nitrocefin hydrolysis, absorbance 480 nm, 0.0001% Triton | Potency, µM (highest dose often 57.1 µM), inactives show at the top dose activity change, negative = inhibition, most hits filed as inhibitors | P00811;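 also: plate controls were no compound for no effect and no enzyme for full effect; nearly all actives have a fitted effect of over 20% in size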
# Target sequence (P00811 whole entry, looked up): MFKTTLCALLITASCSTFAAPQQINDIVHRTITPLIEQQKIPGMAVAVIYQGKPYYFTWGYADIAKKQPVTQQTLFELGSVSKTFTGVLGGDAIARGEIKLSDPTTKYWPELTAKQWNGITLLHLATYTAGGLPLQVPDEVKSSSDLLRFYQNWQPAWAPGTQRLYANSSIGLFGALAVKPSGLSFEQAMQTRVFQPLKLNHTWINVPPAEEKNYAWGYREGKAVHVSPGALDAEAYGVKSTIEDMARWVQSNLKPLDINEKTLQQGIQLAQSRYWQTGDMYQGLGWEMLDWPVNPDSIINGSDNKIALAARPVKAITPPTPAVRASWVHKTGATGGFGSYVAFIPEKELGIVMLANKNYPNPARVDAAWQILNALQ
#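 AmpC (5.3 nM in the dispensed reagent) in 20 mM phosphate pH 7.0 with 0.01% (detergent screen) or 0.0001% Triton X-100 was preincubated with compounds for 15 min at room temperature. Nitrocefin was then added from an 800 uM solution, and hydrolysis was followed at 480 nm.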
# Pf growth 48h – inhibits P. falciparum growth in the first generation, 48 h | Potency, µM (highest dose often 28.7 µM), without a hit: at the top dose activity change, negative = inhibition, actives largely listed as inhibitors | AID 504832 | P. falciparum luciferase growth in erythrocytes, 48 h | 310,000 compounds, 5.9% hits; also: % is scaled to controls: 0 for no effect and ±100 for the full control effect
#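 Luciferase-expressing parasites in RBCs, 2% Hct / 0.1% parasitemia final; RPMI 1640 + 0.5% Albumax; 37 C, 5% CO2, one generation; luminescence read-out, lower signal = inhibition.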
# Pf growth 96h – inhibits malaria parasite growth, 96 h. P. falciparum luciferase reporter growth, 96 h. Potency, µM (series often up to 28.7 µM), without a hit: top-dose activity change, negative = inhibition, hits mostly inhibitors. 320,000 compounds, 6.9% hits. AID 504834; also: % is scaled to controls: 0 for no effect and ±100 for the full control effect
#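 Delayed-death screen, second-generation endpoint: infected erythrocytes, 2% hematocrit, 0.05% parasitemia final; 96 hours at 37 C, 5% CO2; luciferase detection reagent; luminescence decrease equals reduced growth.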
# Sm TGR block – blocks Schistosoma mansoni thioredoxin glutathione reductase. Potency, µM (titrated, usually from 114 µM), for the others: at the top dose activity change, negative = inhibition, usual class: inhibitors. Q962Y6. purified TGR, DTNB reduction, TNB absorbance 405 nm. 360,000 compounds, 3% hits; also: % is scaled to controls: 0 for no effect and ±100 for the full control effect; nearly all actives have a fitted effect of over 60% in size
#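 Kinetic colorimetric format: TGR-catalysed, NADPH-driven DTNB reduction monitored via TNB absorbance. Enzyme dispensed at 20 nM; compound exposure 15 min at room temperature before reaction start.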
# SARS PLpro yeast – SARS-CoV PLP inhibition in yeast | S. cerevisiae expressing SARS-CoV PLpro, growth rescue | Potency, µM (top dose mostly 32.9 µM), inactives show top-dose activity, positive = growth rescue, usual class: activators | 330,000 compounds, 0.19% hits | AID 485353; calls by dose curve; also: 0% is about no effect; nearly all actives have a fitted effect of over 55% in size
# AmpC detergent – blocks E. coli AmpC beta-lactamase in detergent assay; P00811; AmpC hydrolysis of nitrocefin, absorbance 480 nm, 0.01% Triton; Potency, µM (doses to about 114 µM), without a hit: at the highest dose activity change, negative = inhibition, hits mostly inhibitors; 370,000 compounds, 0.041% hits;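 also: 0% = no-compound wells and -100% = no-enzyme wells; nearly all actives have a fitted effect of over 25% in size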
#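 AmpC (5.3 nM in the dispensed reagent) in 20 mM phosphate pH 7.0 with 0.01% (detergent screen) or 0.0001% Triton X-100 was preincubated with compounds for 15 min at room temperature. Nitrocefin was then added from an 800 uM solution, and hydrolysis was followed at 480 nm.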
# * hit, by the source's call; ? = inconclusive; . = not tested or not shown; [ ] = dose if it differs, or a comment. Compounds with a hit are over-represented: about 12% of the library has one in this group of screens. Unless noted, calls follow the shape of the dose curve; as a rule, active = well fitted curve in the direction sought with a large enough effect; inconclusive = small, poorly fitted or top-dose-only effect, or another doubt; inactive = no such curve, though single readings can be large; an effect the other way counts as inactive or inconclusive. Potency is read from the fitted curve at half-maximal effect.
SMILES,AmpC no deterg,Pf growth 48h,Pf growth 96h,Sm TGR block,SARS PLpro yeast,AmpC detergent
CCc1ccccc1NC(=O)C1CCN(C2=NS(=O)(=O)C(c3ccc(C)c(C)c3)=C2C)CC1,.,.,.,-5%,.,-5%
COc1cccc(C(=O)Nc2cccc(NC(=O)c3ccc(Cl)cc3Cl)c2)c1,.,.,.,-2%,.,6%
COc1ccc(C2C=C(c3ccccc3)Nc3nc(NC(=O)/C=C/c4ccc(F)cc4)nn32)cc1 (centres undefined),.,.,.,0%,.,13%
Cc1ccc(C)c(S(=O)(=O)Nc2ccccc2C(=O)Nc2ccc(S(=O)(=O)Nc3ncccn3)cc2)c1,16µM*,?,?,-18%,-8%,-11%
COc1ccccc1C(=O)Nc1cc(Cl)ccc1-n1cncn1,23%,?,?,9%,-6%,5%
COc1ccc(-c2[nH]c(-c3cc(OC)c4c(c3)OCO4)nc2-c2ccccc2)cc1,-12%,4.1µM*,?,-4%,-8%,0%
Cc1cccc([C@@H]2[C@@H]3C(=O)N(Cc4ccccc4)C(=O)[C@@H]3[C@]3(Cc4ccccc4)C(=O)N(c4ccc(C(F)(F)F)cc4)C(=O)N23)c1,-59%,8.3µM*,8.3µM*,9%,0%,?
Cc1ccccc1OCCSc1nnc(-c2ccc([N+](=O)[O-])cc2)o1,.,.,.,10%,.,9%
O=C(COC(=O)C1CCCCC1)Nc1cc([N+](=O)[O-])ccc1F,-11%,18%,3%,-1%,-9%,-10%
Cn1nnnc1NC(=O)c1ccccc1Cl,-3%,2%,53%,-1%,2%,1%
CCN(CC)CCn1c(NS(=O)(=O)c2ccc(Cl)cc2)nc2ccccc21,-16%,.,?,-28%,0%,-19%
NC(=O)c1ccsc1NC(=O)CSc1nnc(Nc2ccccc2)s1,14µM*,?,?,4%,2%,2%
O=C(NCCCN1CCCC1)c1cccc(N2CCCC2=O)c1,100%,-19%,?,-34%,23%,3%
CC(Oc1cccc(Br)c1)C(=O)NNC(=O)c1ccccn1 (centres undefined),-19%,.,.,.,-33%,.
COc1cccc(NC(=O)N2CCCC2C(=O)NCc2ccc(Cl)cc2)c1 (centres undefined),-9%,9%,?,-3%,2%,7%
Cc1ccc(Nc2nnc(SCC(=O)Nc3ccccc3[N+](=O)[O-])s2)cc1,-8%,-15%,10µM*,4%,-5%,-10%
Cn1c(=S)[nH]c2c(c1=O)C(C)(C)Cc1ccccc1-2,-22%,48%,3.3µM*,-1%,23%,-1%
CCCNC(=O)C1CCN(S(=O)(=O)c2ccc(Br)cc2)CC1,-4%,4.7µM*,13%,8%,-1%,9%
Cc1ccc2c(c1)c(=O)c1c3n2CCN(C(=O)CCl)C3CC1 (centres undefined),2%,.,5.2µM*,3.2µM*,12%,-6%
CCCCN1C2=NCCCN2c2cc(C)c(C)cc21,16%,13µM*,13µM*,11%,-1%,?
CCOC(=O)c1c(CN2CCCCC2)n(C)c2cc(Br)c(OC)cc12,-20%,?,3.3µM*,-24%,-3%,2%
O=C(Nc1cc(Cl)cc(Cl)c1)c1cc(S(=O)(=O)N2CCc3ccccc3C2)ccc1F,.,.,.,0%,.,6%
COc1ccc(C(=O)NCC2(c3ccccc3)CCOCC2)cc1[N+](=O)[O-],-17%,-24%,?,-5%,-22%,-14%
COc1cc(OC)cc(-c2nnc(Nc3nc4c(F)cccc4s3)o2)c1,-1%,-3%,12µM*,0%,-2%,-10%
CCN(CC)S(=O)(=O)c1ccc2[nH]cc(C(=O)NCCc3ccc(OC)c(OC)c3)c(=O)c2c1,28%,?,8.3µM*,8%,6%,-1%

# Bioassay records: PubChem, National Center for Advancing Translational Sciences (NCATS)
